The structures appear in SMILES notation. Hit rate of the full screen: of about 360,000 compounds, about 7,300 (2%) were called active. Many of the other results were omitted from the sample, so actives are more common in it than they were. Unmarked numbers belong to inactive results. No stated cut-off is given here; in the data, active means inhibition above about 50%; inactive means the rest.

The experiment can be described thus: blockers of TWEAK-induced Fn14 reporter activity – luciferase reporter cells, uHTS, primary screen (AID 1159606). Particulars: TWEAK-stimulated Fn14 reporter cells, luciferase luminescence, 8 h; at 10 µM; hits give high values. Background: In a reporter assay the amount or activity of a reporter protein is the signal.
As to `Cc1ccc(-c2csc(NC3OC(=O)c4ccccc43)n2)cc1` (stereo not drawn), the inhibition was 85.8% (active).

Regarding `Cc1n[nH]c(=O)c2c(NC(=O)COC(=O)c3ncc(Cl)c(Cl)c3Cl)oc(C)c12`, the inhibition is -5.62%.

In the case of `O=S(=O)([N-]c1nc2ccccc2nc1-[n+]1ccc(Cc2ccccc2)cc1)c1ccc(Br)s1`, the inhibition was 101% (active).

`Cc1ccc(NC(=O)N2CCC(c3nc4c(nnn4Cc4c(F)cccc4Cl)c(=O)[nH]3)CC2)cc1`: the inhibition was 19.1%.

Take `CCN(CCn1cccn1)C(=O)CC1C(=O)NCCN1Cc1cccc(OC)c1OC` (stereo not drawn): the inhibition is 68.3% (active).

On to `COC(=O)C1(C)CC1(c1ccccc1)c1ccccc1` (stereo not drawn), for which the inhibition is 7.44%.

On to `Cc1cc2nc(-c3ccc(F)cc3)c(Cc3ccsc3)n2c(C)c1Br`, for which the inhibition is 0.39%.

For the molecule `COc1ccc(C(C)NC(=S)NC2CCCCC2)cc1OC` (stereo not drawn), the inhibition was 10.8%.

For `COc1cccc(NS(=O)(=O)c2ccc3[nH]cc(C(=O)NCCCOC(C)C)c(=O)c3c2)c1`, the inhibition was -0.08%.

As for `O=C(c1ccc(F)cc1)n1c(=S)nc2ccccn21`, the inhibition is 78.2% (active).

Take `CCN(CC)CCN(C)C(c1ccnc2ccccc12)c1nnnn1-c1ccc2c(c1)OCCO2` (stereo not drawn): the inhibition was 29.9%.

In the case of `Cc1cc(N2C(=O)c3ccc(C(=O)NCc4ccccc4)cc3C2=O)no1`, the inhibition is -3.3%.

For `O=C(CN1C(=O)NC(Cc2c[nH]c3ccccc23)C1=O)Nc1ccccc1C(F)(F)F` (stereo not drawn), the inhibition was 29.8%.

As for `COc1ccc(CCNC(=O)COC(=O)Cc2cccc(F)c2)cc1`, the inhibition was -0.83%.

For the molecule `CCCCN(CC)C(=O)c1ccccc1Oc1ccccc1`, the inhibition was 11.6%.

As to `COc1cccc(NC(=O)c2ccc3c(SCC(=O)O)c4c(nc3c2)CCCC4)c1`, the inhibition was -6.4%.

With `O=C(CCCC(=O)N(CC(=O)NC1CCCC1)Cc1ccccc1Cl)Nc1ccccn1`, the inhibition is 5.53%.

Consider `O=c1c(/C=N/O)coc2ccc(Cl)cc12`, for which the inhibition is -3.08%.

On to `COc1cc([N+](=O)[O-])ccc1NC(=S)N1CCN(c2ccccn2)CC1`, for which the inhibition was -16.1%.

On to `CC(=O)C12CC(C)=C(C)CC1CC1C3CCC4=CC(=O)CCC4(C)C3CCC12C` (stereo not drawn), for which the inhibition was -12.9%.

As for `CC1CCCCC1NC(=O)/C(C#N)=C/C=C/c1ccccc1[N+](=O)[O-]` (stereo not drawn), the inhibition was 84.9% (active).

For `COc1ccccc1OCCCC(=O)Nc1ccc2c(c1)OCCO2`, the inhibition is -33.3%.

As for `C=CCC[C@@H](Cc1ccc(F)cc1)C(=O)O[C@H](CNC(=O)[C@H](CC=C)CC(=O)N(CCO)Cc1ccccc1)c1ccccc1`, the inhibition was 36.5%.

For `Cc1nc(N2CCN(c3ccccn3)CC2)c2c(C)c(C(=O)Nc3ccc(F)c(Cl)c3)sc2n1`, the inhibition was 66.9% (active).

On to `COc1ccc(CNC(=O)COC(=O)CCS(=O)(=O)c2ccc(C)cc2)cc1OC`, for which the inhibition is -0.44%.

Take `O=C(c1ccccc1)N1CCN(C(=O)c2cc3nc(-c4ccccc4)cc(C(F)(F)F)n3n2)CC1`: the inhibition is 12%.

On to `CN(C)c1cccc(NC(=O)c2ccc(-c3ccc(F)c(F)c3)c3ccoc23)c1`, for which the inhibition was -36.6%.

On to `O=C(CN1C(=O)CSC1=O)N1CCCC(Nc2ccc(F)cc2)C1` (stereo not drawn), for which the inhibition was 89.2% (active).

With `CC(=O)c1ccc(NC(=S)N(Cc2ccccc2)C(C)C2CC2)cc1` (stereo not drawn), the inhibition was 11.1%.

Consider `Cc1ccnc(N2C(=O)c3ccc([N+](=O)[O-])cc3C2=O)c1`, for which the inhibition was 5.4%.

As for `Cc1ccc(Cc2c(-c3ccc(Cl)cc3)nc3c4ccccc4ccn23)cc1`, the inhibition was 22%.

On to `Cc1cccc(NC(=O)c2nc(S(=O)(=O)Cc3ccccc3)ncc2Cl)c1`, for which the inhibition was 75.7% (active).

`C=CCn1c(=NC(=O)c2cccs2)sc2cc(NC(C)=O)ccc21`: the inhibition was -34.5%.

For the molecule `Cc1ccc(Cn2nnc3c(=O)[nH]c(C4CCN(S(=O)(=O)/C=C/c5ccccc5)CC4)nc32)cc1`, the inhibition is 50.3% (active).

In the case of `O=C(COC(=O)C1CCN(S(=O)(=O)c2ccc3c(c2)OCCO3)CC1)Nc1ccccc1OC(F)F`, the inhibition was -22.5%.

Take `Cc1ccc(C)c(NC(=O)CN(C)C(=O)c2ccc3ncsc3c2)c1`: the inhibition was 1.46%.

Regarding `O=S1(=O)CCC(NC(=S)SCc2ccccc2Br)C1` (stereo not drawn), the inhibition is 54.2% (active).

Consider `COc1ccc(N2CCN(C(=O)CNS(=O)(=O)c3ccc(C)c(C)c3)CC2)cc1`, for which the inhibition is 4.34%.

For the molecule `CSc1ccccc1NC(=O)Cc1ccc(Br)cc1`, the inhibition was 4.45%.

Turning to `CC(C)(C)OC(=O)N/N=C/c1ccc(C(=O)O)cc1`, the inhibition is -4.99%.

For the molecule `O=C(COc1ccc(-n2cnnn2)cc1)Nc1ccccc1Cl`, the inhibition was -14.3%.

In the case of `O=C(c1ccc(C(F)(F)F)cc1)N1CCC(=O)N([C@H](COCc2ccccc2)Cc2ccccc2)CC1`, the inhibition was 13.8%.

As to `Cc1cccc(NC(=S)NCc2ccc3[nH]c4c(c3c2)CCCC4)c1`, the inhibition was 70.9% (active).

For `COc1cc(/C=N/Nc2ccc(C)cc2)cc(Br)c1O`, the inhibition was 4.13%.

In the case of `COc1cccc(/C=C/c2ccc3ccccc3n2)c1OC(C)=O`, the inhibition is 86.8% (active).

For `O=C1C2C3C=CC(C4CC34)C2C(=O)N1c1nccs1` (stereo not drawn), the inhibition was 17.6%.

Turning to `Cc1ccc(-c2noc(CSc3nnc(-c4ccncc4)n3-c3ccc(F)cc3)n2)cc1`, the inhibition was 1%.

With `CCOc1ccc(CCN2C(=O)C(=O)N([C@@H](Cc3ccc(O)cc3)CN3CCC[C@H]3CN3C(=O)C(=O)NC[C@@H]3CC(C)C)C[C@@H]2Cc2ccccc2)cc1`, the inhibition is 20.7%.

Turning to `CCOCCCNC(=O)C(NC(=O)CNC(=O)c1ccccc1)c1ccc(OC)cc1` (stereo not drawn), the inhibition was -12.7%.

As to `Cc1ccsc1C(=O)OCC(=O)Nc1cccc(F)c1`, the inhibition was -31.6%.

As to `Cc1nnsc1C(=O)NCc1c(F)cccc1Cl`, the inhibition is 21.4%.

With `CC(C)NC(=O)N1Cc2cc(C(=O)NCC(F)(F)F)nc(-c3cccc(-c4cc5ccccc5o4)c3)c2[C@@H]1CCO`, the inhibition is 37.6%.

For `CC(C)C(NC(=O)C1CCC(C(C)(C)C)CC1)C(=O)NCCCN1CCCCC1` (stereo not drawn), the inhibition was -11.2%.

As to `C=CCOc1cccc(CNn2cn[nH]c2=S)c1`, the inhibition is 22.9%.

Turning to `CC(=O)C1=CCC(c2ccccc2)N(S(=O)(=O)c2ccc(C)cc2)C1` (stereo not drawn), the inhibition is 15.7%.

For `O=S(=O)(NCC1CCCO1)c1cnc(Cl)c(Cl)c1` (stereo not drawn), the inhibition is 61.4% (active).

Take `O=C1NC(c2ccncc2)Nc2sc3c(c21)CCCC3` (stereo not drawn): the inhibition was -14.9%.

As for `C=CCc1cc(S(=O)(=O)c2ccc(O)c(CC=C)c2)ccc1O`, the inhibition was 30.9%.

As for `COc1ccccc1C(=O)N(C1=NC(C)CS1)c1ccc(Cl)cc1` (stereo not drawn), the inhibition was 10.7%.

Take `O=C(NCC(=O)N1CCN(c2ccccc2F)CC1)c1cccs1`: the inhibition was -8.04%.

As to `C=C1C(=O)OC2C1CCC(C)=CCCC1(C)OC21` (stereo not drawn), the inhibition is 81.5% (active).

Turning to `Cn1c(-c2ccc(C(F)(F)F)cc2)cc2onc(-c3ccccc3)c2c1=O`, the inhibition is 51.4% (active).

For the molecule `Cc1cc(C)cc(OCC(=O)O/N=C(\N)Cc2ccc([N+](=O)[O-])cc2)c1`, the inhibition was -9.61%.

Consider `Cc1nc2cc(NCc3cccs3)ccc2n1C`, for which the inhibition was -6.1%.

For `CC(=O)N1CCC(C(=O)Nc2nc(-c3ccccc3)ns2)CC1`, the inhibition is 14.9%.

Regarding `N/C(Cc1ccc([N+](=O)[O-])cc1)=N\OC(=O)COc1ccc2ccccc2c1`, the inhibition was -1.78%.

Turning to `Cc1ccc2c(c1)N(CCCC(=O)NCc1cccnc1)C(=O)CO2`, the inhibition was 7%.

Take `CCc1ccccc1N1CN(Cc2ccco2)CNC1=S`: the inhibition was -34%.

As for `Cc1cc(Cl)c(S(=O)(=O)NCC2CCCO2)cc1OCC(N)=O` (stereo not drawn), the inhibition was 3.22%.

As for `CN(C)S(=O)(=O)N1CCN(c2ccc([N+](=O)[O-])cc2)CC1`, the inhibition is -16%.

Regarding `CCCCCCN1CCN(C2CN(Cc3cn(Cc4ccc(F)cc4)nn3)S(=O)(=O)C2)CC1` (stereo not drawn), the inhibition is 8.31%.

With `Cc1ccc(-c2c[n+](=O)c3c(n2[O-])CCC3)cc1`, the inhibition was -2.42%.

As to `Cc1c(Cl)c([N+](=O)[O-])nn1CC(=O)NCC1CCCO1` (stereo not drawn), the inhibition was 12.8%.

Turning to `O=C(CNC(=O)OCc1ccccc1)Oc1cc2oc(=O)cc(-c3ccccc3)c2cc1Cl`, the inhibition was 66.8% (active).

In the case of `COCCNC(=O)c1cc2c(Br)ccc(Br)c2nc1N`, the inhibition is 2.81%.

Take `O=C1CC(NNc2ccccc2)C(=O)N1c1cccc(Cl)c1` (stereo not drawn): the inhibition was 15.1%.

For the molecule `Cc1cccc(-n2ncc(Cl)c(Cl)c2=O)c1`, the inhibition is 94.7% (active).

Regarding `CCc1ccc(-n2c(SCc3cc(=O)n4cc(Br)ccc4n3)nc3[nH]ncc3c2=O)cc1`, the inhibition was 2.35%.

As to `O=C(Nc1ccc(Cl)cn1)c1cnn2cccnc12`, the inhibition is 5.94%.

For the molecule `O=C(/C(=C/c1cccc(Cl)c1)c1nc2ccccc2[nH]1)c1ccccc1`, the inhibition was 72.2% (active).

Regarding `Cc1cc(C)cc(NC(=O)N2CCCCCCC2)c1`, the inhibition was -11.9%.

In the case of `CC(=O)Nc1cccc(-c2cc(NC(C)=O)c3ncc(-c4ccccc4)n3c2)c1`, the inhibition was 89.2% (active).

On to `CC1(C(=O)O)CCCN(C(=O)/C=C/c2ccccc2)C1` (stereo not drawn), for which the inhibition was 3.38%.

As for `Cc1ccc(S(=O)(=O)Nc2ccccc2CNc2c(C)n(C)n(-c3ccccc3)c2=O)cc1`, the inhibition was 12.4%.

With `Cc1nn(-c2ccc(F)cc2)c(Cl)c1/C=C(/CCC(=O)O)c1nc2ccccc2s1`, the inhibition was -0.77%.

Regarding `O=C(Cc1ccc(Cl)cc1)NCc1nc(-c2ccccc2)no1`, the inhibition is -18%.

Take `Cc1noc(C)c1S(=O)(=O)N(CC(=O)Nc1ccc2c(c1)OCCO2)c1ccc(C(C)C)cc1`: the inhibition is 35.5%.

Take `Cc1nn(Cc2ccc(Cl)c(Cl)c2)c(C)c1NC(=O)c1cc(C2CC2)on1`: the inhibition was -9.69%.

For the molecule `CCc1nc2ccccc2c(C(=O)NCc2ccc(OC)cc2)c1C`, the inhibition is -1.16%.

Take `COc1ccc2[nH]c3c(c2c1)CCN1C(=O)C(CC(=O)NCCCN(C)C)C[C@H](C(=O)N2CCOCC2)[C@@]31CCC1CCCC1` (stereo partly drawn): the inhibition is -4.84%.

Turning to `COc1ccc(-n2ncc3c(N4CCc5ccccc54)ncnc32)cc1`, the inhibition was -15.6%.

As for `CCCc1nn(C)c2c(=O)[nH]c(-c3cc(S(N)(=O)=O)ccc3OCC)nc12`, the inhibition is -1.76%.

On to `O=C(CN1CCN(S(=O)(=O)c2ccc(Br)cc2)CC1)Nc1ccccc1C(=O)c1ccccc1`, for which the inhibition was -6.36%.

Consider `CCCc1[nH]nc2c1C(c1ccc(Br)s1)C(C#N)=C(N)O2` (stereo not drawn), for which the inhibition was 30.2%.

As to `CCOC(=O)[C@]12CCC=C1N(Cc1cccc3ccccc13)C(=O)[C@H](CC(=O)NCc1cccc(C(F)(F)F)c1)C2`, the inhibition is 13.4%.

Take `COCCNc1nc(NCc2ccc(NC(C)=O)cc2)c2sccc2n1`: the inhibition is -3.75%.

Regarding `CCOC(=O)c1c(-c2ccccc2)oc2cc(Br)c(O)c(C=O)c12`, the inhibition was 97.5% (active).

With `O=C(Nc1ccccc1Cl)/C(Cl)=C(\Cl)S(=O)c1ccccc1` (stereo not drawn), the inhibition is 105% (active).

With `CCCOc1ccc(F)cc1-c1cc(C(=O)Nc2ccc(F)cc2)[nH]n1`, the inhibition was 37.3%.

Consider `COC(=O)CSc1ncnc2c1cnn2-c1ccc(C)cc1C`, for which the inhibition was -11.2%.

For the molecule `CCOC(=O)N1CCN(C(=O)C[C@@H]2C[C@@]3(C(=O)OC)CCCCC=C3N(CCC3=CCCCC3)C2=O)CC1`, the inhibition is -5.06%.

For the molecule `COc1ccc2cc(C(=O)NCC3CCCO3)[nH]c2c1` (stereo not drawn), the inhibition was -11.1%.

For `C[C@@H]1CC2=C(C(=O)OC(C)(C)O2)[C@@H](C2CC2)O1`, the inhibition was 4.57%.

As a reminder, the inhibition is the relative decrease from the control value, in per cent.

These data come from PubChem BioAssay AID1159606 (Sanford-Burnham Center for Chemical Genomics, 2016).
